{"source": "the OligoGym collection", "data": [{"target": "KCNMB2", "assay": "pooled miR-30 sensor sort-seq; sequence = guide strand", "conditions": "shRNA", "values": [{"sequence": "TAACACTCTTCTGGTTTCCTTC", "sensor-assay potency score (higher = more potent)": -0.332}, {"sequence": "TTATTGTCTCTTCTGTGTGGTA", "sensor-assay potency score (higher = more potent)": -0.319}, {"sequence": "TTTTGTTAGGATAACACTCTTC", "sensor-assay potency score (higher = more potent)": -0.026}, {"sequence": "TTCCATGACAACATTCACCAGG", "sensor-assay potency score (higher = more potent)": -0.0986}, {"sequence": "TAGGATAACACTCTTCTGGTTT", "sensor-assay potency score (higher = more potent)": 0.203}, {"sequence": "TTAGGATAACACTCTTCTGGTT", "sensor-assay potency score (higher = more potent)": -1.15}, {"sequence": "TTTATTGTCTCTTCTGTGTGGT", "sensor-assay potency score (higher = more potent)": 0.74}, {"sequence": "TTTGTTAGGATAACACTCTTCT", "sensor-assay potency score (higher = more potent)": 0.649}, {"sequence": "TTTTATTGTCTCTTCTGTGTGG", "sensor-assay potency score (higher = more potent)": 0.163}, {"sequence": "TAGGGAACTCATAACAGACTGC", "sensor-assay potency score (higher = more potent)": -0.389}, {"sequence": "TGTTAGGATAACACTCTTCTGG", "sensor-assay potency score (higher = more potent)": -0.415}, {"sequence": "TTGATTTTTATTGTCTCTTCTG", "sensor-assay potency score (higher = more potent)": -0.466}]}, {"target": "KCNN2", "assay": "pooled miR-30 sensor sort-seq; sequence = guide strand", "conditions": "shRNA", "values": [{"sequence": "ATGAACAACTGTATTTCCCTGG", "sensor-assay potency score (higher = more potent)": 0.818}, {"sequence": "TAGCTTGCAGGAATTTTCGTTG", "sensor-assay potency score (higher = more potent)": -0.466}, {"sequence": "TTCTCGAAGTCTTCACTCCTTT", "sensor-assay potency score (higher = more potent)": -0.431}, {"sequence": "TTACACTTCTTAATTGATGAAT", "sensor-assay potency score (higher = more potent)": -0.837}, {"sequence": "TTGTCGTAGCTCTCCATCTGAG", "sensor-assay potency score (higher = more potent)": -1.04}, {"sequence": "TAATTGATGAATAGCTTGCAGG", "sensor-assay potency score (higher = more potent)": -0.772}, {"sequence": "TTAGACACCACGATCTCGGGGG", "sensor-assay potency score (higher = more potent)": 1.02}, {"sequence": "TACTTTTGCATGATCTATCTTT", "sensor-assay potency score (higher = more potent)": -0.0765}, {"sequence": "TTCTTAATTGATGAATAGCTTG", "sensor-assay potency score (higher = more potent)": -1.14}, {"sequence": "TTAATTGATGAATAGCTTGCAG", "sensor-assay potency score (higher = more potent)": 0.193}, {"sequence": "ATTGATATCAACCACATCGCTC", "sensor-assay potency score (higher = more potent)": -0.533}, {"sequence": "TTGATGAATAGCTTGCAGGAAT", "sensor-assay potency score (higher = more potent)": -0.859}]}]}
